Reference: PubChem BioAssay (NCATS)
“And” between values parts separate entries of the source, which are not always exact repeats. Identical values can stand only once. Inconclusive results are not listed. Values without a mark were called inactive. The source made the active and inactive calls. Calls come from the whole dose curve.

target: Cytochrome P450 1A2 (Homo sapiens) (UniProt P05177); test: p450-cyp1a2 (AID 410); settings: recombinant CYP1A2, luciferin-ME demethylation, luminescence; series mostly up to 25.6 µM; activity change, negative = inhibition: at the top concentration;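 for activity change, negative = inhibition: -100% = full effect of reference inhibitor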
Sequence (P05177 whole entry, looked up): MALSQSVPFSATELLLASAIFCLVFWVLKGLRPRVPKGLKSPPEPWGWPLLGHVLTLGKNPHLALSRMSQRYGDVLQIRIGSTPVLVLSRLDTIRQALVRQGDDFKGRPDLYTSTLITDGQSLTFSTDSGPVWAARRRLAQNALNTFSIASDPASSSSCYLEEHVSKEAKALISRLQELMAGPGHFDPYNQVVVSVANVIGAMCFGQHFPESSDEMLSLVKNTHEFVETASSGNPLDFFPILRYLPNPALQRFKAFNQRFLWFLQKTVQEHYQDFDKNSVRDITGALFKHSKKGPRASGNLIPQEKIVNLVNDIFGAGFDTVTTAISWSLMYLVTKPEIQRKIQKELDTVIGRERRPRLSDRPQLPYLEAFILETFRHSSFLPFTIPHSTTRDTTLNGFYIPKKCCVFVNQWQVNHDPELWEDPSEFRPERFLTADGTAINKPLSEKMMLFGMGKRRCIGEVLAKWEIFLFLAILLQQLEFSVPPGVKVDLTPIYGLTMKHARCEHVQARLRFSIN
Experimental: The P450 gene superfamily is involved in metabolism and the clearance of xenobiotics. This assay used human CYP1A2 to measure the demethylation of luciferin 6' methyl ether (Luciferin-ME; Promega-Glo) to luciferin. The luciferin is then measured by luminescence after the addition of a luciferase detection regeant. Luciferin-ME concentration in the assay was equal to its Km for CYP1A2.
NCGC Assay Protocol Summary:
Two uL of enzyme and substrate mix (final concentrations: 20nM CYP1A2, 100uM Luciferin-ME, 100mM KPO4) were dispensed into a white, solid bottom 1536-well microtiter plate. 23nL of compound was transferred by a pin tool. The plate was incubated at room temperature for 10 min. Two uL of an NADPH regeneration solution (Promega supplied reagent) was dispensed and the reaction was allowed to continue for 60 min at room temperature. Then the reaction was stopped by reconstituted detection reagent. After another 20 min of incubation the plate was read on the ViewLux (Perkin Elmer) at 60 sec exposure and 2x2 binning. This protocol was carried out with Promega-Glo reagents and further information can be found at http://www.promega.com/tbs/tb325/tb325.pdf. Data were normalized to the to AC100 inhibition (57 uM furafylline).
Potency is the fitted concentration of half-maximal effect.

SMILES	Potency	activity change, negative = inhibition
O=C1NC(=S)NC(=O)C1=Cc1cccc2cc3ccccc3cc12	0.398 µM (active)	–
O=[N+]([O-])O[C@H]1CO[C@H]2[C@H]1OC[C@@H]2O[N+](=O)[O-]	–	0.9%
c1csc(CN2CCC3(CCNCC3)CC2)n1	–	2.3% [at 57 µM]
CC(C)(C)NC[C@H](O)c1cc(Cl)c(N)c(Cl)c1	–	-1.2%
Cc1ccccc1-c1cncnc1NCCc1cnc[nH]1	5.01 µM (active)	–
CCN1C[C@@]2(COC)CC[C@H](O)[C@@]34[C@@H]2C[C@@H]([C@@H]13)[C@]1(O)C[C@@H](OC)C2C[C@H]4[C@H]1[C@H]2OC(C)=O	–	-7.6%
CC(C)CN1CC2(CCN(C(=O)Oc3ccccc3)CC2)C1	–	-1.4% [at 57 µM]
O=C(Nc1ccccc1)N1CC2(CCN(C(=O)Oc3ccccc3)CC2)C1	20 µM (active)	–
c1csc(CN2CC[C@@]3(CCCNC3)C2)n1	–	-12.5% [at 57 µM]
N#Cc1cccc(NC(=O)N2CC3(CCN(C(=O)Oc4ccccc4)CC3)C2)c1	15.8 µM (active)	–
O=C(Oc1ccccc1)N1CCC[C@@]2(CCN(C(c3ccccc3)c3ccccc3)C2)C1	25.1 µM (active)	–
CC(C)NC(=O)N1CCC2(CC1)CCN(C(=O)Oc1ccccc1)CC2	–	3.3% [at 57 µM]
CC(=O)O[C@H]1CC[C@@]2(C)C(=CC[C@@H]3[C@H]2CC[C@]2(C)C(=O)CC[C@H]32)C1	–	-16.8%
COC(=O)N1CCC2(CCCN(C)C2)CC1	–	3% [at 57 µM]
O=C(c1csnn1)N1CCC2(CC1)CN(Cc1ccncc1)C2	10 µM (active)	–
Clc1ccc([C@@H](OCCN2CCCCC2)c2ccccc2)cc1	12.6 µM (active)	–
CC1=NCCc2c1[nH]c1cc(O)ccc21	12.6 µM (active) and 25.1 µM (active)	–
C#CCN(C)[C@@H](C)Cc1ccccc1	25.1 µM (active) and 10 µM (active)	–
C[C@H]1CN(C2CCC(C#N)(c3ccc(F)cc3)CC2)CC[C@@]1(C(=O)O)c1ccccc1 (stereo not given in full)	–	-1%
C[N+]1([O-])[C@@H]2CC[C@H]1CC(OC(=O)[C@@H](CO)c1ccccc1)C2 (stereo not given in full)	–	0.7%

SMILES	Potency	activity change, negative = inhibition
CN1CCCC2(CCN(C(=O)c3csnn3)CC2)C1	–	-5.4% [at 57 µM]
CN1CC[C@@]2(CCCN(C(=O)c3ccco3)C2)C1	–	8% [at 57 µM]
c1ccc(N2CCC3(CCNCC3)CC2)cc1	–	-18.3% [at 57 µM]
O=C(Oc1ccccc1)N1CCC[C@@]2(CCN(Cc3ccccc3)C2)C1	15.8 µM (active)	–
COc1ccc2c(c1O)-c1c(OC)c(OC)cc3c1[C@H](C2)N(C)CC3	10 µM (active)	–
C[C@@]12CC(=O)[C@H]3[C@@H](CCC4=CC(=O)CC[C@]43C)[C@H]1CCC2=O	–	3.3%
CN1CC[C@@]2(CCCN(C(=O)c3csnn3)C2)C1	–	7.4% [at 57 µM]
NCC[C@H](O)C(=O)N[C@H]1C[C@@H](N)[C@@H](O[C@H]2O[C@@H](CN)[C@@H](O)[C@@H](O)[C@@H]2N)[C@@H](O[C@H]2O[C@@H](CO)[C@@H](O)[C@@H]2O)[C@@H]1O	–	-8.7%
c1cc(CN2CC3(CCNCC3)C2)ccn1	–	-9.4% [at 57 µM]
CC[C@@H](CO)NC(=O)[C@H]1C=C2c3cccc4c3c(cn4C)C[C@H]2N(C)C1	15.8 µM (active)	–
COc1ccc2c(c1OC)CN1CCc3cc4c(cc3[C@H]1C2)OCO4	1.58 µM (active)	–
c1csc(CN2CC3(CCNCC3)C2)n1	–	12.5% [at 57 µM]
CCCN(C/C=C\I)[C@@H]1CCc2ccc(O)cc2C1	25.1 µM (active)	–
CCNC[C@H](O)c1cccc(O)c1	–	4.6%
COc1cc2c3cc1Oc1cc(ccc1O)C[C@@H]1c4c(cc(OC)c(O)c4Oc4cccc(c4)C[C@H]3N(C)CC2)CC[N+]1(C)C	–	-8.4%
C[C@H]1CC[C@@]2(NC1)O[C@@H]1C[C@H]3[C@@H]4CC=C5C[C@@H](O)CC[C@]5(C)[C@@H]4CC[C@]3(C)[C@@H]1[C@@H]2C	–	-7.7%
O=C(Nc1ccccc1)N1CCCC2(CCN(C(=O)Oc3ccccc3)CC2)C1	25.1 µM (active)	–
CC(C)CN1CC2(CCN(C(=O)c3ccncc3)CC2)C1	–	-7.7% [at 57 µM]
CN1CC[C@]2(C)c3cc(O)ccc3N(C)[C@@H]12	15.8 µM (active) and 31.6 µM (active)	–
CO[C@@H](C)[C@](O)(C(=O)OCC1=CCN2CC[C@@H](O)[C@H]12)C(C)C	–	-7%
